We go through 8 molecules from PubChem BioAssay (NCI).

Each structure is given as a SMILES string. About 83,000 compounds went through this panel and 20% of them were active in at least one assay; those are over-represented in the sample as a whole.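 Activity criterion: percent growth below 10, measured after cells in 96-well plates were exposed to a single compound concentration for 48 hours.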 Unmarked numbers belong to inactive results. The source made the active and inactive calls.

Holding throughout (assay): NCI-60 one-dose screen, 48 h (100 = growth as untreated, 0 = no growth, -100 = all killed)
Holding throughout (conditions): 10 µM

Assay [1] concerns 786-0 renal.
The test system of assay [2] is MALME-3M melanoma.
Assay [3] deals with MDA-MB-231 breast.
The test system of assay [4] is SF-268 CNS.
The subject of assay [5] is SF-295 CNS.
Assay [6] deals with UACC-257 melanoma.
The subject of assay [7] is UACC-62 melanoma.
Assay [8] deals with SK-MEL-2 melanoma.
Assay [9] concerns EKVX NSCLC.
In assay [10] the test system is SN12C renal.
Assay [11] has as its system UO-31 renal.
The subject of assay [12] is TK-10 renal.
Assay [13] deals with CAKI-1 renal.
In assay [14] the test system is A498 renal.
Assay [15] relates to OVCAR-8 ovarian.
In assay [16] the test system is OVCAR-5 ovarian.
Assay [17] has as its system IGROV1 ovarian.
Assay [18] deals with OVCAR-3 ovarian.
The subject of assay [19] is HS 578T breast.
In assay [20] the test system is NCI/ADR-RES ovarian.

Turning to `O=C(Nc1ccc(OCc2ccc(Cl)cc2)cc1)Nc1ccc(Cl)c(C(F)(F)F)c1`, the growth is 17.2% in assay [1]; -16.6% (active) in assay [2]; 13.4% in [3]; 43.3% in assay [4]; -12.8% (active) in assay [5]; -6.05% (active) in assay [6]. Also, the growth in [7] was 16.8%; in assay [8], -30% (active); in [9], 2.59% (active); in assay [10] it was 18.2%; in [11], 6.65% (active); in assay [12], 18.5%. The growth is 1.19% (active) in assay [13]; -12.4% (active) in assay [14]; 13.5% in assay [15]; 53.3% in [16]; 47.6% in assay [17]; 29.3% in assay [18]. For the same molecule, the growth in [19] was 22.1%; in [20], 1.08% (active).
Regarding `COc1cccc(C(=O)CSc2nc(-c3ccc(OCc4ccccc4)c(OC)c3)c(C#N)c(=O)[nH]2)c1`, the growth in [1] was 85.7%; in assay [2], 98.3%; in [3] it was 91.1%; in assay [4] it was 97.4%; in assay [5], 95.2%; in assay [6], 94%. In addition, the growth in [7] is 90.9%; in assay [8], 91.7%; in assay [9], 97.1%; in [10], 85.6%; in assay [11], 82.8%; in assay [12], 94.7%. The growth in assay [13] was 90.8%; in assay [14], 95.4%; in assay [15], 105%; in [16], 100%; in assay [17] it was 106%; in assay [18], 106%. Also, the growth is 90.8% in assay [19] and 96.9% in assay [20].
For `Cc1ccc2sc3c(c2c1)Oc1nc[nH]c(=O)c1C3c1cccc(F)c1` (stereo not given), the growth was 102% in assay [1]; 98.7% in assay [2]; 91.1% in [3]; 104% in [4]; 109% in [5]; 101% in assay [6]. Moreover, the growth was 74.5% in assay [7]; 102% in assay [8]; 87.9% in assay [9]; 89.5% in assay [10]; 66.3% in assay [11]; 154% in assay [12]. The growth is 83.2% in assay [13]; 129% in assay [14]; 107% in [15]; 108% in assay [16]; 89.2% in assay [17]; 114% in assay [18]. Moreover, the growth in [19] is 94.4%; in assay [20], 100%.
With `COc1ccc(C2c3sc4ccc(C)cc4c3Oc3nc[nH]c(=O)c32)cc1` (stereo not given), the growth in assay [1] is 103%; in [2], 84.8%; in assay [3] it was 83.6%; in assay [4], 89.7%; in assay [5], 107%; in [6], 88.2%. Besides, the growth is 59.2% in [7]; 68.8% in assay [8]; 92.7% in assay [9]; 91.7% in assay [10]; 64.5% in [11]; 137% in [12]. In addition, the growth in assay [13] is 60%; in assay [14], 119%; in assay [15] it was 98.1%; in [16], 113%; in [17] it was 83.6%; in assay [18], 89%. In addition, the growth in assay [19] is 78.5%; in assay [20], 65.4%.
Consider `Cn1cc(-c2nnc(N)nc2-c2c[nH]c3ccccc23)c2cc(Br)cnc21`, for which the growth was 40.1% in [1]; 45.9% in assay [2]; 54.8% in assay [3]; 57.4% in assay [4]; 37.2% in [5]; 73% in assay [6]. Further, the growth in assay [7] was 24.3%; in [8] it was 46.2%; in assay [9], 46.6%; in [10] it was 56.1%; in [11] it was 24.7%; in assay [12] it was 61.4%. Besides, the growth in assay [13] was 24.3%; in assay [14], 81.9%; in assay [15] it was 62%; in [16], 94.3%; in [17], 35.6%; in assay [18], 65.1%. For the same molecule, the growth in [19] was 77.3%; in assay [20], -5.86% (active).
Take `CCOC(=O)C1=C(N)N(c2ccc(C)cc2)C2=C(C(=O)CC(C)(C)C2)C1c1ccccc1Br` (stereo not given): the growth in [1] was 83.9%; in assay [2], 109%; in assay [3], 93.4%; in assay [4], 99.3%; in [5] it was 90.5%; in assay [6], 84.1%. Besides, the growth is 71.8% in assay [7]; 85% in [8]; 91% in assay [9]; 85.2% in assay [10]; 76% in assay [11]; 110% in assay [12]. In addition, the growth is 69.8% in assay [13]; 108% in [14]; 90.1% in [15]; 97.5% in [16]; 110% in assay [17]; 84.9% in assay [18]. In addition, the growth in [19] is 99.5%; in assay [20] it was 95.7%.
For the molecule `COc1ccc(NCc2cn(-c3ccc(C(=O)O)cc3)nc2-c2ccc(F)cc2)cc1C(F)(F)F`, the growth in assay [1] was 78.2%; in assay [2], 27.3%; in assay [3], 82.6%; in [4] it was 53.8%; in assay [5] it was 29.6%; in assay [6], 64.9%. Moreover, the growth in assay [7] is 13.4%; in assay [8], -30.9% (active); in [9], 45.5%; in [10] it was 32.2%; in assay [11] it was 35.9%; in [12], 95.7%. Besides, the growth in assay [13] is 65.2%; in assay [14], 112%; in assay [15], 37.5%; in assay [16], 72.4%; in [17], 49.9%; in [18] it was 53.4%. Moreover, the growth in assay [19] is 48.7%; in [20], 64.4%.
Consider `Cc1ccc2c(c1)C(=O)/C(=C/c1ccc([N+](=O)[O-])cc1)S2`, for which the growth is 101% in assay [1]; 97.8% in assay [2]; 98.1% in assay [3]; 96.4% in assay [4]; 98.2% in assay [5]; 101% in assay [6]. The growth in [7] is 73.2%; in [8], 101%; in assay [9], 91.6%; in [10], 93.4%; in assay [11], 58.2%; in assay [12], 135%. In addition, the growth in assay [13] is 61.9%; in assay [14], 114%; in [15], 105%; in assay [16], 82.9%; in assay [17], 63.8%; in assay [18], 103%. Besides, the growth in [19] was 86%; in assay [20] it was 95.3%.
